# According to PubChem BioAssay (NCATS):
# Results filed as inconclusive are left out. Active and inactive are the calls of the source. Calls come from the whole dose curve; as a rule, active = well fitted curve in the direction sought with a large enough effect; inconclusive = small, poorly fitted or top-dose-only effect, or another doubt; inactive = no such curve, though single readings can be large; an effect the other way counts as inactive or inconclusive.
# How the values were obtained:
# [1] = qHTS of pediatric cancer cell lines to identify multiple opportunities for drug repurposing: Confirmatory screen for Rh41 cells (AID 1347123);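 note: 48 h compound exposure; nearly all actives have a fitted effect of over 60% in size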
# How it was run: (§1)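 Cells (500-1,000/well) in growth media were settled 5 h at 37 degrees C, then given compounds for 48 h. Viability was read as CellTiter-Glo luminescence. Primary runs used MIPE at 11 points (0.78 nM-46 µM) and NPC at 8 points (0.59 nM-46 µM); follow-ups used 11 points.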
# [2] = qHTS of pediatric cancer cell lines to identify multiple opportunities for drug repurposing: Confirmatory screen for RD cells (AID 1347124);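 note: cells exposed to compound for 48 h before viability readout; nearly all actives have a fitted effect of over 65% in size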
# How it was run: as §1
# [3] = qHTS of pediatric cancer cell lines to identify multiple opportunities for drug repurposing: Confirmatory screen for Rh18 cells (AID 1347125); note: nearly all actives have a fitted effect of over 55% in size
# How it was run: as §1
# [4] = qHTS of pediatric cancer cell lines to identify multiple opportunities for drug repurposing: Confirmatory screen for Saos-2 cells (AID 1347127); note: nearly all actives have a fitted effect of over 60% in size
# How it was run: as §1
# [5] = qHTS of pediatric cancer cell lines to identify multiple opportunities for drug repurposing: Confirmatory screen for OHS-50 cells (AID 1347128);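 note: compound exposure lasted 48 h at 37 degrees C; nearly all actives have a fitted effect of over 55% in size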
# How it was run: as §1
# [6] = qHTS of pediatric cancer cell lines to identify multiple opportunities for drug repurposing: Confirmatory screen for SK-N-SH cells (AID 1347129);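 note: cells exposed to compound for 48 h before viability read; nearly all actives have a fitted effect of over 60% in size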
# How it was run: as §1
# [7] = qHTS of pediatric cancer cell lines to identify multiple opportunities for drug repurposing: Confirmatory screen for Rh30 cells (AID 1347126); note: nearly all actives have a fitted effect of over 55% in size
# How it was run: as §1
# Potency is the fitted concentration of half-maximal effect.
Structure (SMILES),Potency [1],Potency [2],Potency [3],Potency [4],Potency [5],Potency [6],Potency [7]
COc1ccc(Nc2cc(-c3cnc(N)nc3)nc(N3CCOCC3)n2)cn1,4140 nM (active),2610 nM (active),11700 nM (active),3290 nM (active),6570 nM (active),5900 nM (active),
CC(C)C[C@H](NC(=O)CNC(=O)c1cc(Cl)ccc1Cl)B1OC(=O)CC(CC(=O)O)(C(=O)O)O1 (some centres undefined),233 nM (active),414 nM (active),369 nM (active),4650 nM (active),585 nM (active),inactive,
C=CC(=O)N1CCc2ccc(-n3c(=O)ccc4cnc5ccc(-c6cnn(C)c6)cc5c43)cc21,8270 nM (active),10400 nM (active),inactive,5220 nM (active),7370 nM (active),5900 nM (active),5220 nM (active)
CC(C)C[C@H](NC(=O)[C@@H](NC(=O)c1cccc(-c2ccccc2)n1)[C@@H](C)O)B(O)O,73.7 nM (active),52.2 nM (active),82.7 nM (active),414 nM (active),131 nM (active),59 nM (active),
CC1(C)O[C@@H]2C[C@H]3[C@@H]4CCC5=CC(=O)C=C[C@]5(C)[C@@H]4[C@@H](O)C[C@]3(C)[C@]2(C(=O)CO)O1,inactive,inactive,inactive,inactive,inactive,inactive,inactive
CCOC(=O)N1CCN([N+]([O-])=NOc2ccc([N+](=O)[O-])cc2C#N)CC1,18500 nM (active),,,,,,
Cc1cc(Nc2ncc3c(n2)N(C)C(=O)N(c2cc(NC(=O)c4cccc(C(F)(F)F)c4)ccc2C)C3)n(C)n1,208 nM (active),657 nM (active),737 nM (active),585 nM (active),,332 nM (active),inactive
